# TGFb SMAD3 inh: TGF-b pathway inhibition. AID 588855. 410,000 tested, 1.2% active. Potency, µM (top dose mostly 46.1 µM), for the others: at the top dose activity, negative = inhibition, actives largely listed as inhibitors. HepG2 CAGA-GFP TGF-b/SMAD3 reporter, GFP fluorescence, 18 h; TGF-beta stimulated, 500 pg/mL final; also: % is scaled to controls: 0 for no effect and ±100 for the full control effect; nearly all actives have a fitted effect of over 65% in size
#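 Cell-based qHTS in HEPG2 carrying a CAGA-GFP Smad reporter; compounds added before 500 pg/mL final TGF-beta, 18 h incubation at 37 degrees C, GFP fluorescence quantified per cell by imaging cytometry.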
# S2 tox: viability counter-screen for ATXN expression inhibitors; S2 cells (HEK-293 line with an ATXN2-luciferase reporter) viability, CellTiter-Fluor protease fluorescence, 24 h; AID 651635; 400,000 tested, 0.49% active; Potency, µM (top dose mostly 56.7 µM), actives largely listed as cytotoxic; also: nearly all actives have a fitted effect of over 40% in size
# ATXN2 expr inh: reduces ATXN2 reporter expression in HEK-293 cells. HEK-293 ATXN2-luciferase reporter, luminescence, 24 h. Potency, µM (doses to about 57 µM), for inactives: at the highest dose activity change, negative = inhibition, most hits filed as inhibitors. 360,000 tested, 0.72% active; also: % is scaled to controls: 0 for no effect and ±100 for the full control effect; nearly all actives have a fitted effect of over 55% in size
#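 ATXN2-luciferase reporter cells (luciferase flanked by upstream and downstream ATXN2 gene portions) were treated 24 h at 37 °C with compounds at up to 57 uM. SteadyGlo luminescence gave expression; GF-AFC fluorescence gave viability.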
# A549 tox: A549 cytotoxicity, counter-screen for Nrf2 inhibitors; AID 504648; 390,000 tested, 0.16% active; A549 ARE-Fluc cells, CellTiter-Fluor viability, 18-24 h; Potency, µM (doses to about 46 µM), for the others: at the top dose activity change, negative = cytotoxicity, usual class: inhibitors; also: % is scaled to controls: 0 for no effect and ±100 for the full control effect
#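 A549 ARE_Fluc cells in 5% FBS OPTI-MEM were exposed to compounds in concentration-response for 18-24 h at 37 deg C. Viability was read by CellTiter-Fluor fluorescence (Ex 405/Em 525) after 30 min, before the luciferase read.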
# Nrf2 block: blocks Nrf2 signaling; 360,000 tested, 2.1% active; Potency, µM (highest dose often 46 µM), inactives show top-dose activity change, negative = inhibition, hits mostly inhibitors; A549 ARE-Fluc reporter, luciferase luminescence, 18-24 h; also: % is scaled to controls: 0 for no effect and ±100 for the full control effect; nearly all actives have a fitted effect of over 60% in size
#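 Nrf2 function is reported as luminescence of an ARE-controlled luciferase in A549 cells. Compounds were tested at several concentrations, and a CellTiter-Fluor read on the same wells flagged cytotoxicity.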
# HepG2 viability: kills HepG2 cells in TGF-b inhibitor counter-screen | HepG2 CAGA-GFP viability, ATP luminescence, 18 h | Potency, µM (top dose mostly 46.1 µM), for inactives: top-dose activity change, negative = cytotoxicity, actives largely listed as cytotoxic | 410,000 tested, 0.76% active | AID 588856
#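 CellTiter-Glo luminescence gave cytotoxicity after 18 hours at 37 degrees C. The cells were HepG2 CAGA-GFP in 1% FBS DMEM, stimulated with 500 pg/mL TGF-beta after compound addition. %Activity was normalised to no-cell wells (complete cell-killing) and DMSO (no toxicity), and curves were fitted and classified.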
# * hit, by the source's call; i = inactive; ? = inconclusive; nt = not tested or not shown. Compounds with a hit are over-represented: about 3.8% of the library has one in this group of screens. Calls follow the shape of the dose curve; as a rule, active = well fitted curve in the direction sought with a large enough effect; inconclusive = small, poorly fitted or top-dose-only effect, or another doubt; inactive = no such curve, though single readings can be large; an effect the other way counts as inactive or inconclusive. Potency is read from the fitted curve at half-maximal effect.
SMILES,TGFb SMAD3 inh,S2 tox,ATXN2 expr inh,A549 tox,Nrf2 block,HepG2 viability
COc1ccc(CC(=O)NCCc2sc(-c3ccc(Cl)cc3)nc2C)cc1OC,7.9µM*,?,-16%,-5%,nt,-21%
CCCOC(=O)c1ccc(-c2c(C)noc2-c2ccc(OC)cc2O)o1,16µM*,i,-17%,-17%,-3%,13µM*
Cc1ccc(C(=O)Nc2cccc(C(F)(F)F)c2)cc1NC(=O)c1csc(-c2ccncc2)n1,-7%,?,?,-13%,?,-56%
COC1=C(Nc2ccccc2)C(=O)c2ccccc2C1=O,16µM*,?,-19%,-2%,-1%,-95%
COc1ccc(-c2nn(-c3ccc(F)cc3)c3c2cnc2cc4c(cc23)OCO4)cc1,0%,i,12%,6%,nt,-7%
O=C(Nc1nc2c(s1)CN(Cc1ccccc1)CC2)C1CCC1,7%,nt,48%,3%,?,11µM*
Cc1ccccc1CS(=O)(=O)c1ccc(C(=O)N2CCC(C)CC2)cc1[N+](=O)[O-],2%,i,nt,-5%,0%,-1%
Cc1ccc(SCc2ccc(C(=O)Nc3cc([N+](=O)[O-])ccc3C)cc2)cc1,-14%,i,-21%,-9%,15µM*,-14%
O=C(Nc1ccc(F)cc1)c1ccc(CN2CCc3ccccc3C2)cc1,-24%,i,nt,-1%,5.8µM*,-28%
CC(C)C[C@H]1CN([C@@H](CC(C)C)CN2CCC[C@@H]2CN2C(=S)NC[C@@H]2Cc2ccc(O)cc2)C(=S)N1CC1CCCCC1,?,32µM*,0%,nt,nt,-55%
CN1CCCC1CCOC(C)(c1ccccc1)c1ccc(Cl)cc1 (stereo unspecified),?,20µM*,32µM*,4%,1%,11µM*
Cc1ccc(/C=C/C(=O)N2CCN(c3cccc(C(F)(F)F)c3)CC2)cc1,-18%,i,-16%,2%,?,-24%
O=C(O)CSCC(=O)NCc1c(Cl)cccc1Oc1ccccc1,15%,nt,6%,13%,11%,-5%
COc1ccc(CN(CCC(c2ccccc2)c2ccc(OC(C)C)cc2)C(=O)CCl)cc1OC (stereo unspecified),?,nt,?,?,-19%,10µM*
C=CCn1cc(CN2CCC(C(=O)Nc3cccc(-c4cccc(F)c4)c3)CC2)c(C)n1,?,i,?,-12%,5%,8.9µM*
O=C1c2[nH]nc(-c3ccccc3O)c2C(c2cccc(OCc3ccccc3)c2)N1CCCO (stereo unspecified),10µM*,nt,nt,-4%,10%,-102%
NS(=O)(=O)c1ccc(NC(=O)CCC(=O)c2ccc(Cl)s2)cc1,12%,i,9%,2%,21%,17%
Nc1nc(Nc2ccccc2)nc(NC2CCCCC2)c1[N+](=O)[O-],-80%,i,?,1%,-8%,-83%
Cc1ccc(NC(=O)/C=C\C(=O)N(c2ccc(C(C)C)cc2)C(C(=O)NCc2ccco2)c2ccc(F)cc2)cc1 (stereo unspecified),6.3µM*,nt,nt,-25%,nt,-41%
O=C(C=Cc1ccc(/C=C/C(=O)Nc2ccc(C3=NCCN3)cc2)cc1)Nc1ccc(C2=NCCN2)cc1,nt,nt,2%,nt,nt,nt
CCOC(=O)CSC1=NC(=O)/C(=C\c2ccc(Cl)cc2)S1,9%,?,25µM*,-5%,?,-41%
O=[N+]([O-])c1ccc(Sc2cccc3cccnc23)c([N+](=O)[O-])c1,4µM*,6.3µM*,?,-13%,?,-105%
NC(CCc1ccccc1)c1csc(NC(=O)NCCc2ccccc2)n1 (stereo unspecified),?,i,-27%,nt,nt,-79%
COc1ccc(Nc2nnc(-c3ccc(C)c(S(=O)(=O)N4CCN(C)CC4)c3)c3ccccc23)cc1,14µM*,?,?,-14%,-6%,25%
CCCCC(=O)N(Cc1ccc(F)cc1)C1CCS(=O)(=O)C1 (stereo unspecified),3%,i,nt,0%,1%,3%
SMILES,TGFb SMAD3 inh,S2 tox,ATXN2 expr inh,A549 tox,Nrf2 block,HepG2 viability
CCCCCC(=O)NNC(=S)NC(=O)c1ccccc1[N+](=O)[O-],82%,i,nt,?,23µM*,-45%
CN(c1ccc(OCC(=O)NC2CCC(O)CC2)cc1)S(=O)(=O)c1ccc(Cl)cc1 (stereo unspecified),-5%,i,3%,-2%,-9%,-17%
CN(C)S(=O)(=O)Oc1ccc(C(=O)Nc2cccc(C(F)(F)F)c2)cc1,?,?,?,?,23µM*,-21%
COc1ccc(C(=O)Nc2ccc(NC(=O)c3cccs3)c(OC)c2)cc1Cl,-13%,?,?,-17%,9.2µM*,-42%
Cc1cccc(NC(=O)Nc2cccc(C#N)c2)n1,?,i,59%,-12%,-22%,-48%
Cc1ccc(N2CC(C(=O)Nc3nccs3)CC2=O)cc1Cl (stereo unspecified),-1%,i,6.3µM*,16µM*,?,-43%
Cc1nn(-c2ccccc2)nc1C(=O)c1c(C)[nH]n(-c2ccccc2)c1=O,?,i,?,?,21µM*,-26%
COc1cccc(NC(=O)Cn2c(=O)n(CCCCC(=O)NCCc3ccccc3)c(=O)c3ccccc32)c1,-36%,i,-5%,-2%,-8%,1%
Cc1csc(=O)n1CCC(=O)OC(C)C(=O)NCc1ccccc1 (stereo unspecified),-6%,i,-4%,-2%,11%,6%
CC1=C(C(=O)OC2CCCC2)C(c2c(Cl)cccc2Cl)CC(=O)N1 (stereo unspecified),?,i,-21%,-2%,?,-28%
Cc1occc1C(=O)Nc1cnn(CCCC(=O)O)c1,4%,i,-6%,-1%,7%,2%
CCCCn1c(N)c(N(CC(C)C)C(=O)c2cccc(-n3cnnn3)c2)c(=O)[nH]c1=O,-11%,i,-9%,-1%,16%,6%
CCCCOC(=O)c1[nH]c2c(c1C)C(=O)CC(c1cc(OC)c(OC)c(OC)c1)C2 (stereo unspecified),-20%,i,?,-29%,13µM*,-27%
CCN(Cc1ccccc1)S(=O)(=O)c1ccc(C(=O)Nc2nnc(C)o2)cc1,-20%,i,4%,-10%,13µM*,-24%
COC(=O)c1cc(OC)c(OC)c(OC)c1NC(=O)c1cc(=O)n(C)c(=O)n1C,?,i,4%,3%,9%,-12%

# Screening results deposited in PubChem BioAssay by National Center for Advancing Translational Sciences (NCATS).
